Data from PubChem BioAssay (NCATS).
Inconclusive results are not listed. The source made the active and inactive calls. Calls come from the whole dose curve; as a rule, active = well fitted inhibition curve with a large enough effect; inconclusive = small, poorly fitted or top-dose-only effect; inactive = flat fitted curve, though single readings scatter.

What was measured:
[1] = qHTS profiling for inhibitors of Plasmodium falciparum proliferation (AID 504749);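 note: 0% = DMSO vehicle and full inhibition = artemisinin control; nearly all actives have a fitted effect of over 60% in size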; conditions: P. falciparum in erythrocytes, SYBR Green DNA, 72 h; at 28.7 µM (top of the series); parasite line A
In short: (§1)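 P. falciparum-infected erythrocytes (0.3% parasitemia, 2.5% hematocrit) incubated with compound 72 h at 37 C, 5% CO2. Parasite DNA detected by SYBR Green after lysis, overnight at room temperature; normalised to 0.29 uM artemisinin and DMSO.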

7G8 = test: as above; conditions: P. falciparum in erythrocytes, SYBR Green DNA, 72 h; series mostly up to 28.7 µM
In short: as §1

ATS95 = test: as above; conditions: P. falciparum in erythrocytes, SYBR Green DNA, 72 h; series mostly up to 28.7 µM
In short: as §1

CP237 = test: as above; conditions: P. falciparum in erythrocytes, SYBR Green DNA, 72 h; series mostly up to 28.7 µM
In short: as §1

CP238 = test: as above; conditions: P. falciparum in erythrocytes, SYBR Green DNA, 72 h; series mostly up to 28.7 µM
In short: as §1

CP262 = test: as above; conditions: P. falciparum in erythrocytes, SYBR Green DNA, 72 h; series mostly up to 28.7 µM
In short: as §1

CP265 = test: as above; conditions: P. falciparum in erythrocytes, SYBR Green DNA, 72 h; series mostly up to 28.7 µM
In short: as §1

CP266 = test: as above; conditions: P. falciparum in erythrocytes, SYBR Green DNA, 72 h; series mostly up to 28.7 µM
In short: as §1

CP268 = test: as above; conditions: P. falciparum in erythrocytes, SYBR Green DNA, 72 h; series mostly up to 28.7 µM
In short: as §1

CP269 = test: as above; conditions: P. falciparum in erythrocytes, SYBR Green DNA, 72 h; series mostly up to 28.7 µM
In short: as §1

CP305 = test: as above; conditions: P. falciparum in erythrocytes, SYBR Green DNA, 72 h; series mostly up to 28.7 µM
In short: as §1

CP325 = test: as above; conditions: P. falciparum in erythrocytes, SYBR Green DNA, 72 h; series mostly up to 28.7 µM
In short: as §1

CP335 = test: as above; conditions: P. falciparum in erythrocytes, SYBR Green DNA, 72 h; series mostly up to 28.7 µM
In short: as §1

DIV30 = test: as above; conditions: P. falciparum in erythrocytes, SYBR Green DNA, 72 h; series mostly up to 28.7 µM
In short: as §1

Dd2 = test: as above; conditions: P. falciparum in erythrocytes, SYBR Green DNA, 72 h; series mostly up to 28.7 µM
In short: as §1

ECU = test: as above; conditions: P. falciparum in erythrocytes, SYBR Green DNA, 72 h; series mostly up to 28.7 µM
In short: as §1

HB3 = test: as above; conditions: P. falciparum in erythrocytes, SYBR Green DNA, 72 h; series mostly up to 28.7 µM
In short: as §1

P93_24 = test: as above; conditions: P. falciparum in erythrocytes, SYBR Green DNA, 72 h; series mostly up to 28.7 µM
In short: as §1

PAD = test: as above; conditions: P. falciparum in erythrocytes, SYBR Green DNA, 72 h; series mostly up to 28.7 µM
In short: as §1

PC26 = test: as above; conditions: P. falciparum in erythrocytes, SYBR Green DNA, 72 h; series mostly up to 28.7 µM
In short: as §1

CC(=O)[C@H]1CC[C@H]2C3CC=C4C[C@@H](O)CC[C@]4(C)C3CC[C@]12C (stereo not given in full)
inactive: activity, negative = inhibition [1] -13% | Potency (7G8) | Potency (ATS95) | Potency (CP237) | Potency (CP238) | Potency (CP262) | Potency (CP265) | Potency (CP266) | Potency (CP268) | Potency (CP269) | Potency (CP305) | Potency (CP325) | Potency (CP335) | Potency (DIV30) | Potency (Dd2) | Potency (ECU) | Potency (HB3) | Potency (P93_24) | Potency (PAD) | Potency (PC26)
